Bioassay records deposited in PubChem by National Center for Advancing Translational Sciences (NCATS).
This is a sample that favours compounds with a hit; in the whole collection about 8.8% have one here.
LMNA splice mod = qHTS Assay for Modulators of Lamin A Splicing; HeLa LMNA splicing GFP/RFP minigene ratio, 48 h; Potency, µM (top dose mostly 46.1 µM), for inactives: at the top dose ratio change, negative = inhibition, actives largely listed as inhibitors; actives 0.01% (n = 200,000); AID 1487, 2009; active = well fitted inhibition curve with a large enough effect in the signal ratio, with a control signal flat, not every such curve was filed as active; inconclusive = small, poorly fitted or top-dose-only effect, or effect the other way, or a change in a side signal; the % refers to the signal ratio; also: % is scaled to controls: 0 for no effect and ±100 for the full control effect
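Read-out is the ratio of GFP to DsRed2 object intensity, acquired by 488 nm laser-scanning cytometry on HeLa lamin A-EGFP minigene reporter cells. Compound incubation 48 hrs at 37 °C in Opti-MEM with 2% FBS; DMSO 0.5% final.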
ALDH1A1 block = qHTS Assay for Inhibitors of Aldehyde Dehydrogenase 1 (ALDH1A1) | Aldehyde dehydrogenase 1A1 (Homo sapiens), P00352 | Purified ALDH1A1, NADH fluorescence, propionaldehyde substrate | Potency, µM (titrated, usually from 75.3 µM), for inactives: top-dose activity, negative = inhibition, usual class: inhibitors | actives 7.3% (n = 220,000) | AID 1030, 2008; active = well fitted inhibition curve with a large enough effect, not every such curve was filed as active; inconclusive = small, poorly fitted or top-dose-only effect, or another doubt; inactive = no such curve, though single readings can be large or run the other way;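 also: plate controls were no enzyme wells and a reference inhibitor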
Target sequence (P00352 whole entry, looked up): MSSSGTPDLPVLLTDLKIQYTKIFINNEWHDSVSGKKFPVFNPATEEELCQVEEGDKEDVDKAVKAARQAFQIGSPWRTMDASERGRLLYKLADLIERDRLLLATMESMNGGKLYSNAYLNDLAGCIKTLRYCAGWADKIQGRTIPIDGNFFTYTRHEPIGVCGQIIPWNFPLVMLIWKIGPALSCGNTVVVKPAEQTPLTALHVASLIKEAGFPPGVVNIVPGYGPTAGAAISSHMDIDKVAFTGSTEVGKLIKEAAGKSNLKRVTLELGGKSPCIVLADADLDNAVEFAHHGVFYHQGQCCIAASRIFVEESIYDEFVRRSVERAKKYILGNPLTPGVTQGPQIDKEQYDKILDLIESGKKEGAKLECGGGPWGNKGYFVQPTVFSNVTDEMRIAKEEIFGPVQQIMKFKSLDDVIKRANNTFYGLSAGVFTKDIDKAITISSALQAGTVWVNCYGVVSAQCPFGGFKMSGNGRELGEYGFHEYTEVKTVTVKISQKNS
HTT aggregate = qHTS Multiplex Assay to Identify Dual Action Probes in a Cell Model of Huntington: Aggregate Formation (GFP) | PC12 HttQ103-GFP aggregates, Acumen cytometry, 40 h | Potency, µM (doses to about 46.1 µM), for inactives: top-dose activity change, negative = inhibition, hits mostly inhibitors | actives 1.1% (n = 220,000) | AID 1688, 2009; also: % is scaled to controls: 0 for no effect and ±100 for the full control effect; nearly all actives have a fitted effect of over 60% in size
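PC12 cells stably carrying ecdysone-inducible HTT exon 1 Q103–GFP were induced with tebufenozide (100 nM final) and treated with library compounds in titration. GFP aggregates in lysates were counted by laser scanning cytometry.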
HTT cytoprotect = qHTS Multiplex Assay to Identify Dual Action Probes in a Cell Model of Huntington: Cytoprotection (ATP); PC12 HTT-Q103 induced, cytoprotection, ATP luminescence, 40 h; Potency, µM (top dose mostly 56.4 µM), for the others: cytoprotection (ATP increase), hits mostly activators; actives 0.14% (n = 230,000); AID 1471, 2008; also: % of control where 0% means no effect; nearly all actives have a fitted effect of over 45% in size
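Stable PC12 Q103-GFP cells in serum-supplemented, phenol red-free DMEM; induction by tebufenozide at 100 nM final; compound dose series; cell viability quantified luminescently from ATP.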
HPGD block = qHTS Assay for Inhibitors of HPGD (15-Hydroxyprostaglandin Dehydrogenase) | 15-hydroxyprostaglandin dehydrogenase [NAD(+)] (Homo sapiens), P15428 | purified HPGD, NADH fluorescence kinetic, PGE2 substrate | Potency, µM, for inactives: at the top dose activity change, negative = inhibition, actives largely listed as inhibitors | actives 4.3% (n = 150,000); active = well fitted inhibition curve with a large enough effect, not every such curve was filed as active; inconclusive = small, poorly fitted or top-dose-only effect, or another doubt; inactive = no such curve, though single readings can be large or run the other way; also: % is scaled to controls: 0 for no effect and ±100 for the full control effect
Target sequence (P15428 whole entry, looked up): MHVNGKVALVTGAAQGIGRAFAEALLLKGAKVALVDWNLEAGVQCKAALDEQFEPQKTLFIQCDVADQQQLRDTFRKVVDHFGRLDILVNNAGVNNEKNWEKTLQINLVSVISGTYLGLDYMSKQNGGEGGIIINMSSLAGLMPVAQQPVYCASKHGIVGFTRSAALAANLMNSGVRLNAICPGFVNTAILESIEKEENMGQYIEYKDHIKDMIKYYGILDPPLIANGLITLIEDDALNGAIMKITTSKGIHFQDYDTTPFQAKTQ
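20 nM HPGD preincubated 15 min at room temperature with compound in 50 mM Tris-HCl pH 8, 0.01% Tween 20. Started with 1 mM NAD+ and 30 uM prostaglandin E2; NADH fluorescence (360/450 nm) read 5 times over 30-s intervals, last minus first.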
Numbers without * were called inactive; ? = inconclusive; . = no result shown; [ ] = dose if it differs, or a comment. Unless noted, calls follow the shape of the dose curve; as a rule, active = well fitted curve in the direction sought with a large enough effect; inconclusive = small, poorly fitted or top-dose-only effect, or another doubt; inactive = no such curve, though single readings can be large; an effect the other way counts as inactive or inconclusive. Potency is read from the fitted curve at half-maximal effect.

SMILES	LMNA splice mod	ALDH1A1 block	HTT aggregate	HTT cytoprotect	HPGD block
O=[N+]([O-])c1ccc(OC/C=C2\Oc3ccc([N+](=O)[O-])cc3C2N2CCOCC2)cc1 (stereo unspecified)	-13%	25µM*	-7%	-18%[10 µM]	-7%
Cc1ccc2cc(C(c3nnnn3CC3CCCO3)N3CCc4ccccc4C3)c(=O)[nH]c2c1 (stereo unspecified)	8%	18µM*	-5%	3%[10 µM]	?
COc1cccc(/C=N/NC(=O)c2c(C)nc3ccc(Br)cn23)c1O	.	?	2.2µM*	-155%	.
COc1cc(/C=N/OCC(=O)NC23CC4CC(CC(C4)C2)C3)ccc1OCc1ccccc1	?	22µM*	?	-11%[10 µM]	.
Cc1cccc(NC(=S)N2CCn3cccc3C2c2cccnc2)c1 (stereo unspecified)	-11%	?	8%	-16%[10 µM]	-2%
Cc1ccc(NC(=O)c2c(C)oc3nc(C)nc(N4CCCC4)c23)c(C)c1	-13%[46 µM]	.	.	.	.
O=C(COC(=O)C1CC(O)CN1S(=O)(=O)c1ccc(Cl)cc1)c1ccccc1 (stereo unspecified)	-9%	?	-16%	15%[10 µM]	-18%
CCCc1[nH][nH]c(=O)c1C(c1cccc(Cl)c1)C(C#N)C#N (stereo unspecified)	-2%	14µM*	-13%[9.22 µM]	5%	16µM*
CCNC(=O)Nc1ccc(-n2nc(C)c(C(=O)OCC)c2C)nc1	12%[46 µM]	1%	-2%	3%[10 µM]	.
CC1(C)C(=O)C2(C(=O)NCc3ccccc3)CCC1C2 (stereo unspecified)	1%	9%	12%	16%	-25%
O=C(Nc1nc(COc2ccccc2)cs1)C12CC3CC(CC(C3)C1)C2	-14%	-9%	11µM*	-125%	-6%
O=S(=O)(c1ccccc1)c1nc(-c2ccco2)oc1NCc1ccco1	13%	-6%	-11%	-12%[0.074 µM]	1%
Cc1ccc(N2CC(NC(=O)c3ccc(S(=O)(=O)N(C)C)cc3)CC2=O)cc1C (stereo unspecified)	8%[46 µM]	.	.	.	.
CCCCOc1ccc(C(=O)N2CCN(CCc3ccccn3)CC2)cc1	-10%[46 µM]	.	.	.	.
CCCS(=O)(=O)N1CC(=O)N(c2cccc(Cl)c2)C(C)(C(=O)NC2CCCCC2)C1 (stereo unspecified)	22%[46 µM]	.	.	.	.
COc1ccc(C2=C(Nc3ccc(F)cc3)c3ccccc3C2=O)cc1	?	?	?	-58%	25µM*
Cc1cc(N2CCN(C)CC2)nc2ccc(NC(=O)Nc3ccccc3Br)cc12	-18%[46 µM]	.	.	.	.
COC(=O)C1C(=O)C(C(=O)/C=C/c2ccco2)C(=O)CC1(C)C (stereo unspecified)	.	9%	.	?	-10%
COc1ccc2c(c1)CC(C(=O)NCc1ccc(F)cc1)CO2 (stereo unspecified)	21%[46 µM]	.	.	.	.
Cc1ccc(N(CC(C)C)S(=O)(=O)c2nnc(NC(=O)c3cccs3)s2)cc1	12%[46 µM]	.	.	.	.
COCCNC(=O)CCc1nc(-c2ccccc2)no1	-12%	2%	-2%	-12%[0.074 µM]	16µM*
COc1ccc(/C=C2\SC(=O)NC2=S)cc1OC	?	18µM*	-23%	-15%[10 µM]	16µM*
CN(C)CC(=O)c1c(N)n(Cc2ccccc2)c(=O)n(C)c1=O	-25%[46 µM]	10%	-1%	-32%	.
Cc1onc(-c2ccccc2Cl)c1C(=O)NC(=S)NCCc1ccccc1	9%	1%	3%	20%[0.074 µM]	-8%
Cc1cccc(S(=O)(=O)Nc2cccc(-c3cn4ccsc4n3)c2)c1	?	10µM*	3%	-12%	-23%
SMILES	LMNA splice mod	ALDH1A1 block	HTT aggregate	HTT cytoprotect	HPGD block
O=C(CCCn1c(=S)[nH]c2ccccc2c1=O)NC1CCCCC1	-2%	-14%	-2%	3%	20µM*
O=C(NCCNc1ccc([N+](=O)[O-])cc1C(F)(F)F)c1cccc(F)c1	-10%	?	?	7%[10 µM]	-7%
CCN(CCNC(=O)C1CCN(Cc2nc(-c3ccc(Cl)cc3)oc2C)CC1)c1ccccc1	?	-2%	?	-74%[0.074 µM]	-6%
COc1cccc(C2NC(C(=O)O)CCC2C)c1 (stereo unspecified)	.	10%[13.5 µM]	.	-15%[10 µM]	.
S=c1nc(C2CCCCC2)[nH][nH]1	-2%	?	13%	-4%[10 µM]	14µM*
Clc1ncnc2scc(C3COc4ccccc4O3)c12 (stereo unspecified)	-18%	18µM*	?	-22%[10 µM]	28µM*
O=c1oc2ccccc2cc1O	.	1%	.	-40%	18µM*
O=S(=O)(C[C@H](O)C(Cl)(Cl)Cl)NNc1ccccc1	.	10%[13.5 µM]	.	-2%[10 µM]	-9%
O=C(O)c1ccc(C(=O)C(=O)c2ccccc2)cc1	-1%[46 µM]	.	-3%[9.22 µM]	-8%[10 µM]	.
COc1ccc(NC(=O)c2nc3nccc(C)n3n2)cn1	1%	-1%	-3%	-20%	-12%
O=C(O)/C=C/c1cn(-c2ccccc2)nc1-c1cccc([N+](=O)[O-])c1	.	2%	11%[9.22 µM]	0%[10 µM]	.
COc1ccc(S(=O)(=O)N(C)c2ccc(C(=O)N3CCOCC3)cc2)cc1	15%	?	-18%	1%	6.3µM*
Cc1cc(C)c2c(c1)cc(C)c1nnc(SCC(=O)Nc3ccc(S(=O)(=O)N4CCCCC4)cc3)n12	?	20µM*	-6%	17%[10 µM]	-7%
S=C(NC1CCCCC1)N1CCOCCOCCN(C(=S)NC2CCCCC2)CCOCC1	.	.	-14%[9.22 µM]	-17%[10 µM]	.
COc1cc(/C=C(\C#N)c2[nH]nc(N)c2C#N)cc(OC)c1O	?	-7%	5%[9.22 µM]	-24%	16µM*
Fc1ccc(C2=NNC(=NCc3ccccc3)SC2)cc1F	.	?	-6%	?	.
Cc1oc2ncn(CC(C)C)c(=O)c2c1C(=O)N(Cc1ccccc1)C(C)C	-7%[46 µM]	.	.	.	.
Cn1c(=O)c2c(n3c4ccccc4nc13)NC(=O)CC2c1cccc(F)c1 (stereo unspecified)	-13%[46 µM]	.	.	.	.
COc1ccc(Oc2nc(-c3ccccc3)ncc2C(=O)O)cc1	.	8%	17%	.	.
CCS(=O)(=O)Nc1ccc(Cc2ccc(NS(=O)(=O)CC)cc2)cc1	?	2%	?	2%[10 µM]	5.6µM*
Cc1cnnn1-c1cccc([N+](=O)[O-])c1	2%[46 µM]	5%	15%	-17%	.
CCc1cccc(CC)c1NC(=S)NCCc1c(C)[nH]c2ccc(C)cc12	?	14%	6.3µM*	.	-11%
C=CCN1C(=O)/C(=C2\SC(N3CCOCC3)=NC2=O)c2cc(Br)ccc21	-13%	3.5µM*	15%	-11%[0.074 µM]	-15%
O=C1COc2cc(S(=O)(=O)CCC(=O)NC3CCCCC3)c(Cl)cc2N1	0%[46 µM]	.	.	.	.
N#Cc1c(NC(=O)CCC(=O)O)ccc2ccccc12	.	1%[13.5 µM]	.	0%[10 µM]	-10%
Cn1c(SCc2ccc(Cl)cc2)nnc1C1CC1	-7%[46 µM]	12µM*	21%[9.22 µM]	?	.
Cc1cc(SCC(=O)c2ccc(Br)cc2)cc(C)[o+]1	.	3.2µM*	.	0%[10 µM]	-13%
